The supplement of paper PMC6555819

Columns and labels:
Test in all cases: PBM binding z-score (relative to random genomic background probes); higher = stronger binding; sequences stand for … in GC…GCGATTGACAGCGTAGAATGAAGG
[1] = test system: FXR:RXRa (NR concentration 270 nM, RXRa partner concentration 90 nM)
Method in brief: (§1)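 Binding z-scores take random background probes as their reference. They come from custom Agilent 4×180K protein-binding microarrays incubated 1 h with ligand-free nuclear receptor dimers, with antibodies against each partner (one per run) detecting binding. Scanned fluorescence was regression-normalized.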

[2] = test system: LXRa:RXRa (NR concentration 270 nM, RXRa partner concentration 90 nM)
Method in brief: as §1

[3] = test system: LXRa homodimer (NR concentration 270 nM)
Method in brief: as §1

[4] = test system: LXRb:RXRa (NR concentration 270 nM, RXRa partner concentration 90 nM)
Method in brief: as §1

[5] = test system: LXRb homodimer (NR concentration 270 nM)
Method in brief: as §1

[6] = test system: PPARa:RXRa (NR concentration 270 nM, RXRa partner concentration 90 nM)
Method in brief: as §1

[7] = test system: PPARg:RXRa (NR concentration 180 nM, RXRa partner concentration 90 nM)
Method in brief: as §1

[8] = test system: PPARg:RXRa 270nM:90nM, anti-RXR (NR concentration 270 nM, RXRa partner concentration 90 nM)
Method in brief: as §1

[9] = test system: PPARg:RXRa 30nM:10nM, anti-RXR (NR concentration 30 nM, RXRa partner concentration 10 nM)
Method in brief: as §1

[10] = test system: PPARg:RXRa 90nM:30nM, anti-RXR (NR concentration 90 nM, RXRa partner concentration 30 nM)
Method in brief: as §1

[11] = test system: PPARg:RXRa DBDmut IVT, anti-RXR (DBD mutation: RXRa K156A/R161A, NR concentration 270 nM, RXRa partner concentration 90 nM)
Method in brief: as §1

[12] = test system: PPARg:RXRa IVT, anti-PPARg (NR concentration 270 nM, RXRa partner concentration 90 nM)
Method in brief: as §1

[13] = test system: PPARg DBDmut:RXRa IVT, anti-PPARg (DBD mutation: PPARg1 K132A/R137A, NR concentration 270 nM, RXRa partner concentration 90 nM)
Method in brief: as §1

[14] = test system: PPARg DBDmut IVT, anti-PPARg (DBD mutation: PPARg1 K132A/R137A, NR concentration 270 nM)
Method in brief: as §1

[15] = test system: PPARg homodimer (NR concentration 180 nM)
Method in brief: as §1

[16] = test system: PXR:RXRa (NR concentration 270 nM, RXRa partner concentration 90 nM)
Method in brief: as §1

[17] = test system: PXR homodimer (NR concentration 270 nM)
Method in brief: as §1

[18] = test system: RARa:RXR (NR concentration 270 nM, RXRa partner concentration 90 nM)
Method in brief: as §1

[19] = test system: RARa homodimer (NR concentration 270 nM)
Method in brief: as §1

[20] = test system: RARb:RXRa (NR concentration 270 nM, RXRa partner concentration 90 nM)
Method in brief: as §1

Sequence	PBM binding z-score [1]	PBM binding z-score [2]	PBM binding z-score [3]	PBM binding z-score [4]	PBM binding z-score [5]	PBM binding z-score [6]	PBM binding z-score [7]	PBM binding z-score [8]	PBM binding z-score [9]	PBM binding z-score [10]	PBM binding z-score [11]	PBM binding z-score [12]	PBM binding z-score [13]	PBM binding z-score [14]	PBM binding z-score [15]	PBM binding z-score [16]	PBM binding z-score [17]	PBM binding z-score [18]	PBM binding z-score [19]	PBM binding z-score [20]
CCTAGTGGGCCAAAAAGGTCATTGATGCCGATAA	3.3	4.12	3.05	3.87	0.134	4.56	3.16	3.97	1.73	3.24	3.84	4.01	-0.411	-0.658	3.24	4.65	3.02	4.62	1.5	3.94
ATACGAAGGTGATCGTGAGGTCGTTGATACTAAC	1.79	1.18	0.283	0.729	-0.403	1.47	0.5	0.532	0.382	0.531	0.525	0.827	0.418	-0.452	0.589	2.82	1.23	2	0.134	1.29
CCCCGGAGGACAACAGGAGGTCAGAGCTGCCAGA	1.51	2.55	2.5	1.75	-0.479	2.24	0.602	0.469	-0.809	-0.262	-0.654	0.373	-1.55	-1.4	2.15	2.19	0.777	2.7	0.677	2.86
CAAACTAGGTCCAGAGGTCAAAGTCCGCTTCCCG	4.77	5.55	5.71	5.03	1.62	5.29	5.18	6.22	4.37	6.29	2.96	3.98	0.89	0.535	3.29	5.47	2.58	5.5	0.452	4.11
GCTAGTTGGTCAGTAAAAGGTCACGCACCGGTCG	4.11	4.91	4.69	4.3	0.681	4.73	3.18	5.04	2.52	4.78	1.6	2.94	1.14	0.145	5.9	5.48	1.28	6.73	4.45	4.47
TCTGCTAGGTAAGTTGGTCAGCTAACGAGCTGCC	-0.553	-0.651	-0.909	-0.852	-0.795	-0.166	-0.748	0.411	1.22	0.642	0.619	0.862	-0.126	-0.493	-1.41	-0.474	-1.39	-0.538	-1.81	-0.235
CCTCGGAGGCCAGAAGGTCAGAGCTGTCCGCTTT	1.46	1.39	-0.337	0.993	-0.99	1.97	-0.665	1.19	-0.826	0.521	-0.00859	-0.274	-1.71	-1.89	0.843	1.32	-0.625	2.12	-0.274	2.98
CGAACTAGGTCATCCAGGACAGTCAATACATTGA	4.68	3.11	0.817	2.43	0.306	5.03	7.74	6.5	3.94	6.22	8.57	8.35	3.88	2.33	1.98	2.25	1.6	2.83	0.712	3.95
CCTTACGGGTCACGCGGTTATAGCACGACGAGCG	6.26	4.51	0.11	3.64	0.0354	5.65	6.07	6.24	2.58	4.96	4.11	4.96	0.683	0.817	1.05	3.53	-0.0866	4.59	0.82	4.33
ATCTCTAGGTAAAAAGTTCAGTGAAAGAGAGGAC	1.28	1.39	1.03	0.921	0.888	1.98	2.7	3.72	2.6	3.68	1.79	2.04	1.14	0.995	1.73	1.56	1.46	1.33	1.65	2.38
CCTTACGGGTCACTGACAGGTTATAGGATTTGGA	4.95	4.33	0.341	3.36	-0.182	5.09	4.36	4.46	1.48	3.55	3.61	3.81	0.353	-0.0191	2.26	3.57	0.377	4.38	0.591	4.08
GCATATAGGCAATACAAGGTGAAAGTCCGATTGT	0.177	0.0524	-0.175	0.343	-0.636	1.12	0.804	0.669	0.415	0.712	1.94	1.46	0.326	-0.0602	-0.222	0.231	0.012	0.876	-0.301	0.172
TCATATAGGTAAACAGGTGAAAGTGCGTAAGTTA	1.13	1.29	0.37	1.13	0.114	3.19	4.88	5.09	4.64	5.1	4.84	4.9	1.29	1.03	1.33	1.04	0.631	1.27	1.75	0.94
AGTCAAAGTTCACTAGATAACGTAAGATTCAGCT	4.55	4.91	2.72	2.91	1.04	3.97	5.54	5.7	2.23	4.53	0.283	2.53	1.22	1.17	2.06	3.77	3.07	2.89	1.09	4.66
ATCTCTAGGTAACAAGTTGAGTGAAAGAGAGGAC	0.601	0.354	0.274	0.114	0.76	0.677	1.25	1.76	0.856	1.6	3.42	2.71	1.43	1.04	0.666	0.294	0.569	0.445	1.29	0.64
ACTAGCAGGCCAAGTTTGGGTCACTGAAACAAAG	0.428	0.0569	-0.409	0.671	-0.515	1.52	0.0239	0.587	-0.227	-0.112	0.913	1.45	-0.659	-0.796	0.506	0.641	-0.0145	1.25	-0.321	2
ATCTCTAGTTAACAAGTTCAGTGAAAGAGAGGAC	0.682	1.12	0.782	0.883	1.22	0.724	0.29	0.54	0.48	0.596	0.0329	0.697	1.35	1.03	0.961	1.81	2.1	0.902	1.15	1.49
CCTTACGTGTCACGAGGTTATAGCACGACGAGCG	1.42	1.62	0.447	1.29	0.663	2.43	2.05	1.6	0.219	0.814	2.43	2.16	0.0495	0.563	1.81	1.5	0.447	1.97	0.817	1.78
ATATGTAGGTTAAGGGGCATTCAGGTTGGTTCGC	1.42	2	1.15	2.75	1.48	5.25	9.21	8.26	8.39	9.63	7.2	7.11	2.3	1.88	2.29	2.12	1.83	1.92	1.47	1.78
TTACCAAGGGGAAGGTCGTTGATCCCTCTGTAGA	0.907	0.734	-0.259	0.976	-0.862	1.38	0.79	2.13	0.461	1.52	-0.147	0.449	-0.647	-0.525	-0.13	0.711	-0.0192	0.899	-0.541	0.811
TCTTGTAGATCAGCAGGTTAAGAAGGCTGGCCAA	0.433	0.344	-0.0872	0.367	-0.714	0.674	-0.387	1.6	2.59	2.41	1.84	0.182	-0.501	-0.862	0.413	0.183	-0.311	0.64	-0.641	0.214
GCTACTAGGTCAGGTTGGTCAGCTAACGGGTACG	1.47	0.811	0.0315	0.809	0.129	2.66	4.12	3.52	0.868	3.19	7.04	6.37	0.412	0.27	1.12	0.422	-0.0861	0.74	0.258	3.26
CGTCCCAGGTCAATGCTAGGTCAGTGAAAGCATT	4.29	4.18	2.32	3.02	-0.0307	3.94	2.35	3.05	0.367	1.97	2.01	2.96	-0.129	-0.875	3.66	3.21	0.306	4.72	-0.102	4.37
CGAACTAGGTCAGAACAGGACAGTGATGGATGAT	1.29	0.678	0.233	0.327	-0.482	2.91	5.11	4.36	2	3.37	6.82	7.04	3.7	2.44	1.38	0.583	0.0168	1.39	0.336	2.66
CGATCGAGGGCATGAGTTGATAGCAAATGCCGAT	0.233	-0.0163	-0.798	-0.0334	-1.04	1.22	1.17	1.29	-0.0363	0.755	2.46	1.93	-0.505	-0.163	0.296	0.228	-0.306	0.106	-0.984	1.94
GCAGACAGGTGAAACGCAGCTAACTCAGGGTGGC	-0.722	-0.436	-0.887	-0.728	-1.13	0.359	0.371	-0.353	-0.974	-0.585	0.771	0.278	-1.29	-0.6	-1.08	-0.921	-0.971	-0.616	-1.12	0.0872
AGAACGAGGGCACGCTGAGTTTATAGCAGAGTAG	0.87	1.08	-0.437	0.283	-1.07	2.21	2.19	1.98	0.505	1.43	4.28	3.85	1.13	0.317	0.761	3.96	2.87	1.28	-0.418	2.63
ACTAGCCGGCCAAGGGTCACTCAAGATTAGTCCG	2.41	2.53	0.141	2.59	-0.832	3.81	5.6	5.62	3.35	5.18	-0.188	2.25	-0.122	-1.13	0.922	3	-0.135	3.82	-0.211	3.41
